EBV LMP1 NFkB = reduces LMP1-driven NF-kappaB luciferase signal. AID 504558. inhibition, % at 12.5 µM. LMP1-induced NF-kappaB luciferase reporter cells, luminescence. actives 0.69% (n = 350,000); in the data active = inhibition above about 41%;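 also: 0% = neutral control wells and 100% = reference inhibitor control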
HSF1 inh = HSF1 inhibition; actives 0.77% (n = 300,000); NIH3T3-HGL HSE-luciferase, MG132-induced, luminescence 8 h; active compounds read low; activity change, negative = inhibition, % at 7.5 µM (by protocol); AID 2098;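 active = more than half of replicate wells show activity change below -50%, luminescence cut by over half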;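 also: luciferase reports HSF-1 transcriptional activity via heat shock element; 0% = median of DMSO wells and -100% = zero luminescence signal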
LGR2 inh = blocks bursicon-induced cAMP signaling via Drosophila LGR2; inhibition, % at 9.99 µM; actives 0.35% (n = 380,000); HEK293 LGR2, CRE-luciferase, bursicon-stimulated, 4 h;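 active = drop in luminescence signal, shown as inhibition above about 50% in the replicate tests, limit read from the data, passing the limit was not always enough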;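 also: agonist challenge used bursicon conditioned medium at about half maximal strength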
TROY NFkB inh = TROY signaling inhibition; inhibition, % at 10 µM; actives 0.98% (n = 360,000); AID 1347056; Q293 LMP1-TROYcd NF-kB luciferase reporter, 4 h;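 active = compounds whose plate-normalised and pattern-corrected inhibition of the luciferase reporter signal at the single screening dose is 50% or more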
TWEAK-Fn14 inh = blocks TWEAK-Fn14 interaction in a reporter cell assay; inhibition, % at 10 µM; AID 1159606; actives 2% (n = 360,000); TWEAK-stimulated Fn14 reporter cells, luciferase luminescence, 8 h; in the data active = inhibition above about 50%
HSF-1 act = increases HSF-1 driven luciferase reporter signal | NIH3T3-HGL HSF-1 luciferase reporter, MG132, 8 h; 100% = twice DMSO control signal | activation, % at 9 µM | AID 504408 | actives 1.7% (n = 300,000);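 active = mean replicate activation of at least 50% with a set share of replicates each reaching 50%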;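 also: 0% = median of the neutral control wells and 100% = twice that signal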
The depositor's hits bear a star; . = not tested or not shown. This is a sample that favours compounds with a hit; in the whole collection about 3.6% have one here.

SMILES	EBV LMP1 NFkB	HSF1 inh	LGR2 inh	TROY NFkB inh	TWEAK-Fn14 inh	HSF-1 act
Cc1cccc(OCc2nc(-c3ccccn3)n[nH]2)c1	-4	-2	.	61*	-6	-3
C[C@H](CO)N1C[C@H](C)[C@@H](CN(C)S(=O)(=O)c2ccc(Cl)cc2)Oc2ccc(NS(=O)(=O)c3ccc(F)cc3)cc2CC1=O	.	.	3	.	.	.
COc1ccc(S(=O)(=O)N(C)C[C@H]2Oc3c(NC(=O)C4CCCCC4)cccc3C(=O)N([C@@H](C)CO)C[C@@H]2C)cc1	.	.	1	.	.	.
COc1ccc2c3c(n(C)c2c1)[C@@H](CO)N(C(=O)c1ccncc1)CC31CN(S(C)(=O)=O)C1	.	.	-21	.	.	.
COC(=O)c1c(C)[nH]c(C(=O)C(C)OC(=O)C2CC(=O)N(c3ccc(C)cc3)C2)c1C (stereo unspecified)	10	.	-49	54*	24	.
COCCn1c(C)cc(C(=O)COC(=O)c2ccc(Cl)c(S(N)(=O)=O)c2)c1C	7	-61*	37	10	72*	-62
CC(C)NC(=O)N(C)C[C@@H]1Oc2c(NC(=O)C3CCOCC3)cccc2C(=O)N([C@H](C)CO)C[C@@H]1C	.	.	-4	.	.	.
CC(C)Nc1nc(Cl)nc(N(C#N)CN2C(=O)c3ccccc3C2=O)n1	-2	153	15	5	16	204*
O=C(O)c1ccc(-n2cncn2)c([N+](=O)[O-])c1	49*	0	10	-3	8	0
Fc1ccc(-c2nc3c4ccccc4ccn3c2Cc2cccc(F)c2)cc1	.	.	11	.	.	.
COC(=O)c1c(NC(=O)C2SC(=NC3CCCCC3)C(C(N)=O)=C2N)sc2c1CCCC2 (stereo unspecified)	-4	0	0	22	10	12
O=C(Nc1ccc(NC(=O)c2ccco2)nc1)c1ccccn1	16	14	.	-40	52*	26
COc1cc(-c2ccc3oc(-c4ccsc4)cc(=O)c3c2)cc(OC)c1OC	23	.	64*	20	25	.
COc1ccc(NC(=O)N(C)C[C@H]2OCCCC[C@@H](C)Oc3ccc(NC(=O)CCCN(C)C)cc3C(=O)N([C@@H](C)CO)C[C@H]2C)cc1	.	.	11	.	.	.
CCOc1ccc(N2C(=O)CC(Sc3nc(CC(C)C)ccc3C#N)C2=O)cc1 (stereo unspecified)	-2	.	0	-18	-82	.
CC(=O)c1ccc(NC(=O)C2C3C=CC(O3)C2C(=O)O)cc1 (stereo unspecified)	3	11	-10	2	-21	58*
CN(C(=S)NC(=O)/C=C/c1ccc(F)cc1)C1CCCCC1	1	32	-9	-21	-26	67*
O=C(N/N=C/c1ccccc1[N+](=O)[O-])c1cccs1	-11	39	-49	-43	-8	61*
C[C@H](CO)N1C[C@H](C)[C@@H](CN(C)C(=O)[C@H](C)c2ccccc2)OCc2ccccc2-c2ccccc2C1=O	.	.	21	.	.	.
CO[C@@H]1CN(C)C(=O)c2cc(NC(=O)c3cccc(F)c3)ccc2OC[C@@H](C)N(C(C)=O)C[C@@H]1C	.	.	-6	.	.	.
O=C1NC2(NN1c1ccccc1)C1CC3CC(C1)CC2C3 (stereo unspecified)	-8	-8	15	.	88*	10
Oc1ccc(O)c(-c2cnns2)c1	-5	36	12	0	57*	42
CC1=NN(c2nc(-c3ccc(C)cc3)cs2)C(=O)C1N=Nc1cccc(O)c1 (stereo unspecified)	5	7	0	30	50*	21
C[C@H](CO)N1C[C@H](C)[C@H](CN(C)S(C)(=O)=O)Oc2ncc(C#Cc3cccnc3)cc2C1=O	.	.	9	.	.	.
C[C@@H]1CN([C@H](C)CO)S(=O)(=O)c2ccc(C3=CCCCC3)cc2O[C@@H]1CN(C)S(=O)(=O)c1ccc(F)cc1	.	.	-1	.	.	.
SMILES	EBV LMP1 NFkB	HSF1 inh	LGR2 inh	TROY NFkB inh	TWEAK-Fn14 inh	HSF-1 act
Cc1ccc(C2CC(=O)c3cnc(N4CCN(c5ccccc5)CC4)nc3C2)cc1 (stereo unspecified)	17	1	-7	47	58*	-7
COc1ccc(-c2cc(=O)c3cc(OC)ccc3o2)cc1	23	19	2	7	65*	19
COCCn1c(C)cc(C(=O)CSc2nc3ccccc3o2)c1C	-14	12	.	5	-7	22
Clc1cncc(Cl)c1N/N=C/c1ccncc1	34	-13	22	63*	59*	-32
COc1cccc(-c2nn(C)c3sc(C(=O)N4CCN(c5ccccn5)CC4)cc23)c1	22	2	.	62*	69*	-6
CC1(C)CC(NC(=O)COc2ccc([N+](=O)[O-])cc2)CC(C)(C)N1	-10	3	19	4	-22	-11
Cc1ccc(C(C)C)cc1NC(=O)Nc1ccc([N+](=O)[O-])cc1	10	-17	19	59*	69*	-24
O=C(Nc1nc(-c2ccc(Cl)cc2)cs1)NC1CCCCC1	-11	-7	5	58*	68*	-4
Cc1ccc(-n2nc3c([n+]2[O-])CCc2c-3no[n+]2[O-])cc1	22	-17	.	-4	57*	-37
Cc1ccc(C(=O)N/N=C/c2ccc3c(c2)OCO3)o1	-1	3	6	-42	-13	12
CC=Cc1ccc2n(c1=O)C[C@@H]1[C@@H](CO)[C@H](C(=O)NC3CCC3)N(CC)[C@H]21 (mixture of isomers)	.	.	-6	.	.	.
CC(C)NC(=O)N(C)C[C@@H]1OCCCC[C@@H](C)Oc2ccc(NS(=O)(=O)c3ccccc3)cc2C(=O)N([C@H](C)CO)C[C@H]1C	.	.	-10	.	.	.
CN(Cc1ccccc1)S(=O)(=O)c1ccc(Cl)c(C(=O)O)c1	2	-4	8	-8	-11	-14
C[C@@H]1CN([C@H](C)CO)C(=O)c2cc(NC(=O)Nc3ccc(F)cc3)ccc2O[C@@H](C)CCCCO[C@H]1CN(C)C(=O)NC1CCCCC1	.	.	1	.	.	.
C[C@H]1CN([C@@H](C)CO)C(=O)Cc2cc(NC(=O)Nc3ccccc3)ccc2O[C@H]1CN(C)C(=O)Nc1ccc(C(F)(F)F)cc1	.	.	-18	.	.	.
CCN(CC)c1ccc2c(O)cc(=O)oc2c1	-5	4	-136	-10	86*	-1
CC(C)NC(=O)Nc1ccc2c(c1)C(=O)N(C)[C@@H]1CC[C@@H](CC(=O)Nc3ccccc3)O[C@H]1CO2	.	.	-1	.	.	.
CCOC(=O)C1CCN(c2ncnc3c2cnn3-c2ccccc2)CC1	-4	1	.	-20	20	-20
Cc1cccc(-n2ncc3c(N(C)C4CCCCC4)ncnc32)c1	37	-91*	88*	88*	102*	-92
CC(C)NC(=O)Nc1ccc2c(c1)C(=O)N([C@@H](C)CO)C[C@H](C)[C@@H](CN(C)C(=O)C1CCCCC1)OCCCC[C@H](C)O2	.	.	6	.	.	.
O=C(NCc1ccccc1)[C@@H]1N[C@@H]2c3ccc(-c4ccccc4)c(=O)n3C[C@@H]2[C@H]1CO	.	.	-5	.	.	.
COc1ccc(C(=O)NC2CC2)cc1OC1CCN(Cc2cc(C)c(C)cc2C)CC1	5	-8	-10	16	88*	1

Assay outcomes: PubChem BioAssay, several laboratories
